# Screening results as filed in PubChem.
# GalR3 antag – blocks the human galanin receptor 3; HEK293 GalR3-CNG cAMP membrane potential fluorescence; galR3 body fused to GalR1 C-terminus; O60755; actives 0.44% (n = 360,000); inhibition, % at 3 µM;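 active = inhibition above the screen-wide average plus 3 SD, cut at about 13% in these data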;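 note: forskolin and galanin both at EC90 stimulate the cells; cAMP rise reported by CNG channel membrane potential dye signal; 0% = forskolin plus galanin with DMSO and 100% = forskolin alone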
# Target sequence (O60755 1-299 limits assumed): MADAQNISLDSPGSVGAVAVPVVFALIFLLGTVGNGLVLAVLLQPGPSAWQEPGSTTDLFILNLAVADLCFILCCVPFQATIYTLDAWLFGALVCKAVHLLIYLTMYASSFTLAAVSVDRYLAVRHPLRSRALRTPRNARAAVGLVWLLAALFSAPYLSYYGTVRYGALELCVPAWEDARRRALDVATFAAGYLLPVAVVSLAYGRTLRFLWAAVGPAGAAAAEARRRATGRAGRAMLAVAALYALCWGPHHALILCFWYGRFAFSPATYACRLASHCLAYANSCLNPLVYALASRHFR
# GAA850 FXN act – activators of GAA850 frataxin (FXN) promoter; HEK293 lucGAA850 FXN promoter luciferase reporter, 24 h; percent of 10 µM SAHA response; activation, % at 6 µM; actives 0.56% (n = 360,000); AID 540364;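 active = activation above the average of all compounds screened plus 3 SD, cutoff fixed separately per campaign, cut at about 7.5% in these data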;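 note: 0% = DMSO wells and 100% = 10 µM SAHA wells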
# Hsp70 act – Hsp70 transcriptional activation, primary screen; activation, % at 10 µM; AID 1203; HeLa Hsp70 promoter luciferase reporter, luminescence; scaled: vehicle 0, proteasome-inhibitor control 100%; actives 0.04% (n = 200,000);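 active = activation above the mean across all tested compounds plus 3 SD, cutoff set per campaign, cut at about 5.5% in these data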;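 note: 100% = MG132 at 30 µM as the positive control and 0% = DMSO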
# HIF act – HIF pathway transcriptional activation; U2OS HRE-luciferase reporter, luminescence; normalized: DMSO 0%, desferrioxamine 100%; activation, % at 7.5 µM (by protocol); actives 0.32% (n = 300,000);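 active = mean activation of at least 10% of the iron chelator positive control signal, with at least half of replicates also reaching 10%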
# SMARCA2 act – SMARCA2 function activation, primary screen. MG213 cells, MMTV-luciferase reporter, dexamethasone, overnight. activation, % at 9.1 µM. actives 1% (n = 370,000); in the data active = activation above about 7.8%;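 note: 0% = vehicle wells and 100% = reference activator wells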
# GalR3 conf – GalR3 (human) antagonism, confirmation; HEK293 GalR3 CNG cAMP biosensor, membrane potential fluorescence; galR3 fused to GalR1 carboxy tail; challenged with forskolin and galanin at EC90; inhibition, % at 3 µM; shares compounds with GalR3 antag; actives 59% (n = 1,600);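 active = inhibition above the primary screen's cutoff, the mean inhibition of all screened compounds plus 3 SD, cut at about 13% in these data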;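 note: 0% = forskolin plus galanin and 100% = forskolin alone with DMSO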
# HEK-CNG parental – counter-screen for GalR3 antagonists: nonspecific agonists in parental HEK-CNG cells; actives 10% (n = 1,600); shares compounds with GalR3 antag; activation, % at 3 µM; AID 652268; HEK293-CNG parental cells, cAMP membrane potential fluorescence; normalised: DMSO wells 0%, forskolin wells 100%; in the data active = activation above about 1.3%
# * marks the source's active call; other numbers are inactive results; x = no result shown. Hits are enriched below; roughly 2.2% of the tested compounds scored in any of these assays.
SMILES,GalR3 antag,GAA850 FXN act,Hsp70 act,HIF act,SMARCA2 act,GalR3 conf,HEK-CNG parental
O=C(OCCN1CCN(C2CN(Cc3cn(Cc4ccccc4F)nn3)S(=O)(=O)C2)CC1)c1cc2ccccc2o1 (stereo not given),x,x,x,x,5,x,x
CCc1nnc(NC(=O)c2nc3nc(C)cc(C)n3n2)s1,13*,-3,0,0,1,0,0
N#Cc1c([N+](=O)[O-])cc([N+](=O)[O-])cc1S(=O)(=O)Cc1ccccc1,64*,-11,x,x,-8,25*,-1
Cc1nnc(N/N=C/c2ccc([N+](=O)[O-])cc2)n1N,15*,1,0,3,-9,4,0
CC(=O)c1sc(NC(=O)c2ccc(Cl)cc2)nc1C,-4,5,x,0,0,x,x
CN(C)c1ccc(/C=C/c2cccc[n+]2[O-])cc1,-1,1,x,2,1,x,x
CCCCOCCCNC(=O)C[C@H]1C[C@@]2(C(=O)OCC)CCCC3=C2N(CCC3)C1=O,x,x,x,x,2,x,x
O=C(Nc1ccc(F)cc1)c1ccc(CN2CCc3ccccc3C2)cc1,103*,-2,x,1,-4,104*,0
O=C(CN1C(=O)C2(OCCCO2)c2ccccc21)NCc1ccccc1Cl,x,x,x,x,-2,x,x
COC(=O)[C@]12C[C@H](CC(=O)N3CCOCC3)C(=O)N(CCC3=CCCCC3)C1=C[C@H](C1CCCC1)O[C@@H]2C,x,x,x,x,-1,x,x
COc1cccc(/C=N/NC(=O)CNC(=O)/C=C\c2ccccc2)c1O,3,-2,x,2,2,x,x
CC(C)Oc1ncnc2c1[nH]c1ccccc12,19*,-1,x,2,-5,6,0
Cc1ccc(C)c(NC(=O)CN2C(=O)CCSc3ccccc32)c1,x,x,x,x,-1,x,x
CCOC(=O)COc1ccc(S(=O)(=O)NCc2ccncc2)cc1,110*,-4,0,0,-5,111*,0
CC(C(=O)Nc1ccc2[nH]c(=O)[nH]c2c1)N1CCN(Cc2ccc3c(c2)OCO3)CC1 (stereo not given),13*,0,x,x,-1,13*,0
O=C(Cn1sc2ccccc2c1=O)NC12CC3CC(CC(C3)C1)C2,x,-4,0,0,x,x,x
O=C(OCc1nnc(-c2ccc(Cl)cc2)o1)c1ccc(O)cc1,-6,3,0,0,-2,x,x
Cc1ccc(C(=O)N/C(=C\c2ccco2)C(=O)NCC2CCCO2)cc1C (stereo not given),-1,-2,0,0,0,x,x
Fc1ccc(NC(=S)N2CCCN(c3ccc(C(F)(F)F)cn3)CC2)c(F)c1,110*,-3,x,0,-5,107*,-1
Cc1ccc(-c2cc(C(=O)N=Nc3c(O)[nH]c4ccccc34)[nH]n2)cc1C,x,x,x,x,-3,x,x
CSc1cccc(NC(=O)c2ccc(CN3CCc4ccccc4C3)cc2)c1,47*,2,x,1,-5,104*,0
O=C1COc2ccccc2C(c2nnnn2-c2ccc3ccccc3c2)N1C1CC1 (stereo not given),x,x,x,x,-1,x,x
C/C=C/C(=O)Nc1cccc(C2=NOC3(C2)C[C@@H](C(N)=O)N(C(=O)c2cc([N+](=O)[O-])cc([N+](=O)[O-])c2C)C3)c1 (stereo not given in full),13*,2,x,-4,0,1,0
Cc1cc(F)ccc1N1CCC(N2CCN(C(C)C)C(CCO)C2)CC1 (stereo not given),18*,0,0,0,-3,1,1
CCN(c1ccccc1)S(=O)(=O)c1ccc(C(=O)Oc2ccc(C(C)=O)cc2)cc1,14*,-2,0,-1,-2,-2,0
SMILES,GalR3 antag,GAA850 FXN act,Hsp70 act,HIF act,SMARCA2 act,GalR3 conf,HEK-CNG parental
O=c1cc(-c2ccccc2Cl)oc2cc(O)cc(O)c12,2,0,0,-1,4,x,x
O=C(O)C1CCCN1C(=O)c1cccc(Cl)c1 (stereo not given),-10,x,x,x,2,x,x
CN(C)S(=O)(=O)c1cccc(CSCc2cccc(S(=O)(=O)N(C)C)c2)c1,78*,-2,x,-16,-5,87*,0
COc1ccc(N2C(=O)CSC23C(=O)N2CCCc4cccc3c42)cc1 (stereo not given),-3,-2,0,0,0,x,x
Cc1nn(C)c(C)c1CN(C)S(=O)(=O)c1ccc2ccccc2c1,110*,-4,0,x,-6,116*,0
Cc1ccc(S(=O)(=O)N2CCN(C)CC2)cc1-c1nnc2c3ccccc3c(C)nn12,40*,2,0,0,2,49*,1
O=C(COC(=O)c1ccccn1)Nc1ccc2c(c1)OCO2,-3,-1,0,0,3,x,x
Cc1c(C(=O)NCc2ccc(C(C)C)cc2)sc(=O)n1Cc1ccc(S(=O)(=O)N(C)C)cc1,37*,-2,x,x,-4,28*,0
COC(=O)[C@]12C[C@H](CC(=O)NCC3CCCCC3)C(=O)N(Cc3ccco3)C1=C[C@H](C(C)C)O[C@@H]2C1CC1,x,x,x,x,-3,x,x
Cc1ccccc1Cn1cc(COC(=O)N(C)Cc2ccccc2)nn1,x,x,x,x,-3,x,x
O=C(Nc1ccc(S(=O)(=O)N2CCCCC2)cc1)c1ccc(CN2CCOCC2)cc1,x,-10,0,0,x,x,x
COc1cccc(/C=C2\CC3(OC(=O)C4CCCC4)CCCN2C3)c1 (stereo not given),x,x,x,x,-4,x,x
COc1cc2c3c(c1)C(C)CC(C)(C)N3C(=O)C2=O (stereo not given),22*,1,0,-1,-3,23*,1
O=C1/C(=C\c2ccccc2)CCc2c1[nH]c1ccccc21,-9,-3,0,2,2,x,x
CC(=O)Nc1ccc(-c2csc(NC(=O)C3CC(=O)N(c4ccc5c(c4)OCCO5)C3)n2)cc1 (stereo not given),14*,-4,x,-1,-6,4,0
Cc1cc(OCC(=O)NC2CC(C)(C)NC(C)(C)C2)c2c(C)cc(=O)oc2c1,x,1,x,0,-2,-2,0
COc1cc2c3c(c1)C(C)=CC(C)(C)N3C(=O)C2=O,14*,-2,0,-1,-2,9,1
COCCCn1c(-c2ccc(OC)cc2)nc2c1c(=O)[nH]c(=O)n2Cc1ccccc1,14*,1,x,0,-2,13,0
COc1ccc(OC)c(C2C3=C(COC3=O)Nc3cc4c(cc32)OCO4)c1 (stereo not given),28*,2,0,0,0,23*,1.4*
Cc1nc(C)n(CC(=O)N2CCCC(C(=O)c3cccc4ccccc34)C2)n1 (stereo not given),13*,3,0,1,5,-1,0
O=C(Nc1nc2ncccn2c1-c1ccc(F)cc1)c1ccc(F)cc1,x,x,x,x,-1,x,x
